# Source: PubChem (National Center for Advancing Translational Sciences (NCATS))
# Giardia FBPA inh – Giardia lamblia aldolase inhibition; A8B2U2; purified Giardia FBPA; Potency, µM (highest dose often 59.6 µM), for inactives: at the highest dose activity, negative = inhibition, most hits filed as inhibitors; 290,000 tested, 0.71% active; AID 2451; also: nearly all actives have a fitted effect of over 55% in size
# Target sequence (A8B2U2 whole entry, looked up): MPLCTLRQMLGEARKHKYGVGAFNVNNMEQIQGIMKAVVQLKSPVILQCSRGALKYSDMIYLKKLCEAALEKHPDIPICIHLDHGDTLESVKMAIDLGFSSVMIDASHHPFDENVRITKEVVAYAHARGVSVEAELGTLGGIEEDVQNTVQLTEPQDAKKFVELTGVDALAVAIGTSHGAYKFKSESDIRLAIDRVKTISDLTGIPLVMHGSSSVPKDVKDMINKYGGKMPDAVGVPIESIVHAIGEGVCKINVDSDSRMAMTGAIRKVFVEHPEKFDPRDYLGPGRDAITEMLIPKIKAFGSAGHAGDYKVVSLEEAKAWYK
#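 Giardia FBPA (40 nM reagent) was preincubated 10 min at RT with compound (up to 57.5 uM final), then substrate plus GAPDH/TPI/NAD/arsenate coupling system with diaphorase/resazurin was added; resorufin fluorescence (525/598 nm) was read after 20 min.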
# AmpC inh no detg – blocks E. coli AmpC beta-lactamase in detergent-free assay. AmpC nitrocefin hydrolysis, absorbance 480 nm, 0.0001% Triton. 330,000 tested, 0.52% active. Potency, µM (titrated, usually from 57.1 µM), inactives show top-dose activity change, negative = inhibition, hits mostly inhibitors. AID 485341. P00811;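 also: plate controls were no compound for no effect and no enzyme for full effect; nearly all actives have a fitted effect of over 20% in size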
# Target sequence (P00811 whole entry, looked up): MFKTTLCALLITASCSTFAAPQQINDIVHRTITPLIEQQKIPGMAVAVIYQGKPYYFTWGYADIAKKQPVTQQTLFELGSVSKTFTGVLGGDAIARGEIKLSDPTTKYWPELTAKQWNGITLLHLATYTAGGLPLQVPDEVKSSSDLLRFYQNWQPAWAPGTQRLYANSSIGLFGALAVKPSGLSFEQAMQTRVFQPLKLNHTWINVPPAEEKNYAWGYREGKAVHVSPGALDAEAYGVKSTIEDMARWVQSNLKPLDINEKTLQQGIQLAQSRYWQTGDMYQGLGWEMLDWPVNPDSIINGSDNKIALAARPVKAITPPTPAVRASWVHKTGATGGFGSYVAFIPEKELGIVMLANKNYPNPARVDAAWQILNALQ
#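 20 mM phosphate pH 7.0 + 0.01% (detergent screen) or 0.0001% Triton X-100; 5.3 nM AmpC reagent; cpd preinc 15 min RT; nitrocefin (800 uM stock) to start; A480 q20 s × 4 min; Activity was normalised to no-enzyme and no-compound control wells.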
# LmPK inhibitor – LmPK (Leishmania mexicana) enzyme inhibition; Q27686; purified LmPK, Kinase-Glo ATP luminescence, 1 h; Potency, µM (titrated, usually from 57.5 µM), for inactives: top-dose activity change, negative = inhibition, usual class: inhibitors; 290,000 tested, 0.37% active
#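 In 50 mM imidazole pH 7.2 with 7 mM MgCl2, LmPK (0.1 nM) turned over PEP (0.5 mM) and ADP (0.1 mM) for 1 h at room temperature. Luciferase read-out of ATP.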
# Tb PYK inh – T. brucei pyruvate kinase inhibition; TbPYK enzyme, Kinase-Glo Plus ATP luminescence, 45 min; 410,000 tested, 0.12% active; Potency, µM (top dose mostly 76.8 µM), for inactives: at the top dose activity, negative = inhibition, hits mostly inhibitors; Q57TT1; also: nearly all actives have a fitted effect of over 50% in size
#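 ADP (130 uM final) triggers the TbPYK reaction after compound addition; incubation is 45 min at room temperature. Kinase-Glo Plus is then added and luminescence imaged. Normalized data are fitted to concentration-effect curves.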
# AmpC inh detg – AmpC beta-lactamase inhibition with detergent present; P00811; AmpC hydrolysis of nitrocefin, absorbance 480 nm, 0.01% Triton; Potency, µM (titrated, usually from 114 µM), for the others: at the top dose activity change, negative = inhibition, hits mostly inhibitors; 370,000 tested, 0.041% active;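 also: 0% = no-compound wells and -100% = no-enzyme wells; nearly all actives have a fitted effect of over 25% in size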
#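 20 mM phosphate pH 7.0 + 0.01% (detergent screen) or 0.0001% Triton X-100; 5.3 nM AmpC reagent; cpd preinc 15 min RT; nitrocefin (800 uM stock) to start; A480 q20 s × 4 min; Activity was normalised to no-enzyme and no-compound control wells.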
# RE007 growth inh – less growth of the S. pombe RE007 Vpr strain. S. pombe RE007 Vpr strain, BacTiter-Glo ATP luminescence, 24 h. Potency, µM (titrated, usually from 92.2 µM), without a hit: top-dose activity change, negative = less growth, actives largely listed as inhibitors. 360,000 tested, 0.21% active. AID 651644; active = well fitted falling curve with a large enough effect; inconclusive = small, poorly fitted or top-dose-only effect; inactive = no such curve, though single readings can be large or run the other way; also: nearly all actives have a fitted effect of over 50% in size
#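 Fission yeast RE007 carrying one integrated HIV-1 vpr copy, seeded at OD 0.01 in PMG+AL medium with 23 nL pinned compound. Grown 24 h at 30 degrees; viability read by BacTiter-Glo luminescence after 5 min.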
# The depositor's hits bear a star; ? = inconclusive; . = no result given. This is a sample that favours compounds with a hit; in the whole collection about 1.4% have one here. Unless noted, calls follow the shape of the dose curve; as a rule, active = well fitted curve in the direction sought with a large enough effect; inconclusive = small, poorly fitted or top-dose-only effect, or another doubt; inactive = no such curve, though single readings can be large; an effect the other way counts as inactive or inconclusive. Unless noted, % is scaled to controls: 0 for no effect and ±100 for the full control effect; potency is read from the fitted curve at half-maximal effect.
SMILES,Giardia FBPA inh,AmpC inh no detg,LmPK inhibitor,Tb PYK inh,AmpC inh detg,RE007 growth inh
NN1C(=O)/C(=C\c2ccco2)SC1=S,6.29µM*,-27.1%,8.3%,-8.2%,-4.6%,?
COc1ccc(-n2sc3ccccc3c2=O)cc1,.,.,.,11.2µM*,.,-86.9%
Fc1ccccc1-c1nc(-c2ccccc2)no1,3.7%,-17.2%,11.2µM*,-11.8%,-5.8%,?
CCN(CC)S(=O)(=O)c1cccc(NC(=O)CNc2cccc(S(=O)(=O)N3CCCC3)c2)c1,-3.3%,28.2µM*,0.8%,-5.9%,0.0%,-18.8%
O=C1C(Cl)=C(NCc2ccco2)C(=O)c2ccccc21,.,.,.,-8.0%,.,20µM*
CCOC(=O)CCC(=O)OC1C(OC2C(C)C(OC3CC(C)(OC)C(O)C(C)O3)C(C)C(=O)OC(CC)C(C)(O)C(O)C(C)C(=O)C(C)CC2(C)O)OC(C)CC1N(C)C (stereo not drawn),.,.,.,1.8%,.,.
C/C(=C\C(=S)Nc1ccccc1)Nc1ccc2ccccc2c1,1.99µM*,-13.7%,-3.8%,10.1%,?,?
O=C1c2ccccc2C(=O)c2c1ccc(O)c2O,-15.3%,.,.,-21.2%,.,?
O=[N+]([O-])c1cc(/C=N\Nc2nc(-c3ccccc3)cs2)ccc1O,-12.7%,25.1µM*,2.3%,-29.9%,6.2%,0.0%
N/C(=N\OC(=O)c1ccc(Cl)cc1)c1ccccn1,0.9%,-14.5%,5.01µM*,?,-1.0%,?
O=[N+]([O-])c1ccc(/C=N/n2c(-c3cccnc3)n[nH]c2=S)cc1,1.4%,-16.6%,3.8%,?,-8.1%,-20.0%
Cc1[nH]c2ccccc2c1Cc1n[nH]c(=S)n1C,-10.9%,-27.2%,-1.5%,?,-3.0%,-8.0%
Fc1ccc(-n2c(Cc3cccs3)n[nH]c2=S)cc1Cl,3.0%,-19.6%,-21.0%,?,-12.7%,3.8%
Cc1ccsc1/C=N/Nc1nc(=O)[nH]nc1C,?,-1.0%,?,?,1.4%,12.6µM*
CSC1=NSC2=NC(=O)/C(=C/c3coc4ccccc4c3=O)C(=N)N12,-8.1%,-19.3%,0.0%,-11.1%,?,39.8µM*
Cc1ccc(NC(=O)N2CCCc3ccccc32)cc1,-5.4%,-21.7%,2.2%,-1.8%,-0.8%,-1.6%
Cn1c(=O)c2c(SCc3c(F)cccc3Cl)nc(CC(C)(C)C)nc2n(C)c1=O,-2.9%,3.55µM*,-0.3%,7.4%,-3.5%,-0.5%
COc1ccc(/C=C2\CCCc3c2nc2ccccc2c3C(=O)O)cc1OC,7.92µM*,-31.0%,8.4%,.,4.0%,.
Cc1cc(Cl)ccc1OCC(=O)N(Cc1ccc(N(C)C)cc1)CC1CCCO1 (stereo not drawn),.,.,.,1.8%,-8.8%,.
COc1ccc(OC)c(S(=O)(=O)N(C)CC(=O)Nc2ccc3c(c2)OCO3)c1,-3.6%,-18.7%,1.7%,9.2%,-6.6%,0.6%
FC(F)(F)c1ccnc(NCc2ccc(Cl)cc2)n1,-1.4%,-21.0%,-1.1%,-0.3%,-21.1%,-16.8%
N=C1SC(c2ccccc2)C(=O)N1c1ncc(Cc2ccccc2)s1 (stereo not drawn),19.7%,31.6µM*,1.2%,-1.5%,7.8%,-3.5%
CCN1CCN(Cc2nc3cc(NC(=O)c4cc(OC)c(OC)c(OC)c4)ccc3n2CC)CC1,.,.,.,-0.1%,3.7%,.
NC(CO)C(=O)NNCc1ccc(O)c(O)c1O (stereo not drawn),7.92µM*,-27.2%,-1.5%,-6.3%,?,6.8%
O=C1C=CC(=O)N1c1ccc(O)cc1,-26.6%,-11.7%,9.0%,?,2.4%,6.31µM*
SMILES,Giardia FBPA inh,AmpC inh no detg,LmPK inhibitor,Tb PYK inh,AmpC inh detg,RE007 growth inh
Cc1n[nH]c(=S)c2nn(-c3ccccc3)c(C)c12,-18.5%,-14.7%,-0.3%,.,?,.
O=C(CCc1c[nH]c2ccccc12)N=Nc1c(O)[nH]c2ccccc12,0.5%,31.6µM*,1.9%,-8.7%,-5.8%,1.0%
CCOC(=O)[C@H](CCc1ccccc1)N[C@H]1CCCN2CCC[C@@H](C(=O)O)N2C1=O,.,.,.,4.2%,.,.
Cc1[nH]c2ccccc2c1SCc1n[nH]c(=S)n1C,-10.7%,-17.1%,7.94µM*,?,5.3%,21.1%
CN(C)c1ccc(NC(=O)c2ccc([N+](=O)[O-])cc2Cl)cc1,-3.3%,-13.6%,-1.5%,1.5%,100µM*,6.2%
COc1ccc(N2C(=O)NC(=O)/C(=C\c3ccc([N+](=O)[O-])s3)C2=O)cc1,?,-53.8%,-6.6%,?,1.2%,-26.6%
c1ccc2c(c1)nnn1c3ccccc3nc21,3.4%,-15.4%,10µM*,.,?,.
CCNC1=C(Cl)C(=O)c2ccccc2C1=O,?,-19.5%,18.7%,-3.8%,10.1%,15.8µM*
CC(=O)Nc1ccc(S(=O)(=O)NC2CCCCCC2)cc1,11.6%,-14.8%,4.9%,-7.1%,-5.3%,4.3%
CCN(c1ccccc1)c1ncnc2c1cnn2-c1ccc(OC)cc1,.,.,.,-7.1%,-0.6%,.
COc1ccc(-c2noc(C3CC(=O)N(c4ccc(C)c(F)c4)C3)n2)c(OC)c1 (stereo not drawn),.,.,.,-0.2%,19.1%,.
O=C1C=CC(=O)N1c1ccc(OC(F)F)cc1,-5.4%,-40.1%,3.1%,11.2µM*,?,2.82µM*
N/C(=N\OC(=O)c1cccc(Cl)c1)c1ccccn1,-1.4%,-19.3%,14.1µM*,-20.2%,-14.8%,-27.8%
Cc1cc(C)c(S(=O)(=O)/N=C2\C=C(Nc3ccc(C(=O)O)cc3)C(=O)c3ccccc32)c(C)c1,?,12.6µM*,-7.2%,?,-12.2%,-16.7%
C=CCc1c(C)nc(-c2ccccc2)nc1N/N=C(\C)c1ccccc1,?,28.2µM*,0.8%,-7.2%,?,10.2%
Cc1cccc(N2CCN(C(=O)c3cccn4c(=O)c5cc(Cl)ccc5nc34)CC2C)c1 (stereo not drawn),.,.,.,-2.5%,-3.2%,.
O=C(O)Cc1ccccc1Oc1ccc(Cl)cc1Cl,.,.,.,0.7%,.,.
COc1ccc(CNC(=O)CCC(=O)N2CC3CCCN3c3ccccc32)cc1 (stereo not drawn),.,.,.,0.7%,22.6%,.
Cc1ccc(NC(=O)CN2C(=O)CCc3ccccc32)cc1C,.,.,.,1.8%,26.7%,.
Oc1ccc(N=Cc2ccc(O)c(O)c2)cc1,1.58µM*,-49.3%,-12.7%,?,-13.5%,-8.5%
